Results as given in ChEMBL document CHEMBL4513216, “Probing the Open Global Health Chemical Diversity Library for Multistage-Active Starting Points for Next-Generation Antimalarials” (ACS Infect Dis, 2020).
The campaign covered roughly 69,000 compounds. About 8,600 (12%) showed an effect of 50% or more. This is one part of a sample in which strong results are shown more often than they occur.

Test system: Plasmodium berghei
Experiment: Screen against P. berghei liver stage (PbLuc), transformed with Luciferase, at 10uM
Type: functional, HepG2
Details: tested at 10 uM

Compound | INHIBITION [%]
CN1CCN(Cc2cnc3n2CCN(C(=O)c2ccncc2)C3)CC1 | 42.7
Cc1cnn(CCC(=O)N(CC2CN(C)CCO2)c2nccs2)c1 (stereo unspecified) | -31.6
CS(=O)(=O)c1nnc(NC(=O)CCc2cc(F)ccc2F)[nH]1 | 43.7
CC(NC(=O)NCCN1CCCC1)c1nncn1C (stereo unspecified) | 56.4
Cc1ccccc1C(C(=O)N(C)CCc1cnn(C)c1)N(C)C (stereo unspecified) | 31.7
COCCN(C)Cc1cc(Cl)ccc1OCC(O)CN1CCCCCC1 (stereo unspecified) | 25.4
O=C(CCc1cc2n(n1)CCCNC2)N1CCN(C2CCCC2)C(=O)C1 | -34.8
Cc1cc(C[S+]([O-])Cc2ccccc2F)on1 (stereo unspecified) | 10.1
COc1cc(CNCc2ccco2)ccc1OCCO | 10.6
CCS(=O)(=O)CCN1CCN(C(C)c2cccnc2)CC1 (stereo unspecified) | 24.2
CCNc1ncc(C(=O)NCCCc2ccncc2)cn1 | 19.4
O=C1NC[C@H]2CN(Cc3ccccn3)CCN12 | -17.2
COCC(=O)N1CCC2(CC1)CN(c1ncccn1)CCO2 | 57.9
O=C(CCc1cc2n(n1)CCCNC2)N1CCSCC1 | -24.7
NC(=O)C(NCc1ccc(Cl)s1)c1ccccc1 (stereo unspecified) | -22.6
c1cncc(CN2CCC3(CC2)CC(c2cccnc2)CO3)c1 (stereo unspecified) | -35
COc1ccc(C2OC(COc3ccccc3Br)=NN2C(C)=O)cc1 (stereo unspecified) | -52.1
CN(Cc1ccco1)[C@@H]1CN(C(=O)c2ccnnc2)C[C@@H]2CCCO[C@@H]21 | 18.5
COc1ccc(C(=O)N(CCC#N)Cc2ccccn2)cc1 | -1.37
COc1ccc(OCCN2CCCN(Cc3noc(C)n3)CC2)cc1 | 4.52
O=C1CC2(CCCNC2)C(=O)N1Cc1cccc(Cl)c1 (stereo unspecified) | -4.82
CCc1cc(=O)n(CC(=O)N2CCCC2)c(-c2cccc(F)c2)n1 | 46.6

Compound | INHIBITION [%]
CCCN1C[C@H](NC(=O)c2ccccc2F)[C@@H](c2ccc(OC)cc2)C1 | 54.4
CN(Cc1ccncc1)Cc1cnn(-c2ccc(F)cc2)c1 | 51.8
CC(C)Cn1cc(C(=O)NC2CCS(=O)(=O)C2)c2ccccc2c1=O (stereo unspecified) | 28.6
Cc1nnc(CCNC(=O)[C@H]2CNC[C@@H](C(=O)N3CCCC3)C2)s1 | -5.08
COCc1cnc2n1CCN(C(=O)c1ocnc1C)C2C (stereo unspecified) | 20.5
CC(CNCc1ccc(F)cc1)Oc1ccccn1 (stereo unspecified) | 13.8
O=C1CC[C@H]2[C@H](CCN2c2ncc(F)cn2)N1c1ccccc1 | 49.4
CN1CCCC1(CCCc1cccnc1)C(=O)NCc1nccn1C (stereo unspecified) | 15.5
c1ccc2oc(CN3CCCC3Cn3cncn3)nc2c1 (stereo unspecified) | -4.94
Cc1ncc(CN2CCOCC2)c2cc(C(=O)c3ccc(Br)cc3)oc12 | -21.8
Cc1cc(Cc2ccccc2F)cc(C2CCCNC2)n1 (stereo unspecified) | 36.9
COCCN1Cc2ccccc2C2(CCN(S(C)(=O)=O)CC2)C1 | -21.1
CC(=O)NCCC(=O)Nc1sccc1C(=O)C(C)(C)C | 48.9
CCN(CC)C(=O)N1CCN(C(=O)C2CCCc3[nH]ncc32)CC1 (stereo unspecified) | 67.5
Cc1ccc(Cl)cc1NCc1nc2n(n1)CCCCC2 | 25.1
Cc1cc(C(=O)N[C@H](C)c2onc(C)c2C(=O)O)c(C)o1 | -12.2
O=C(Nc1nnc(N2CCCCC2)[nH]1)c1cccs1 | -20.6
COCCN1CCC2(COCc3cnc(N(C)C)nc32)C1 (stereo unspecified) | -6.23
O=C(NCc1ccccn1)[C@]12COC[C@H]1CN(Cc1cccnc1)C2 | -17.2
FCCOc1cccc(NCc2c[nH]nc2-c2cccnc2)c1 | 34.6
O=C(NC1CCCC1)c1ccc(COCC(F)(F)F)o1 | 31.6
CN(C)C1CCN(C(=O)c2ccnn2-c2ccc3ccccn23)CC1 | 4.98

Compound | INHIBITION [%]
CC(C)=CCC1(CO)CCCN(S(=O)(=O)N2CCCC2)C1 (stereo unspecified) | 91.2
O=C(CC[C@@H]1CCCN2CCCC[C@H]12)N1CCC(c2nnc[nH]2)CC1 | -9.8
CC(C)COCCCNC(=O)NC(C)c1ccc(-n2cncn2)cc1 (stereo unspecified) | -12.3
O=C(NCc1cc[nH]n1)NCC(O)c1ccccc1F (stereo unspecified) | 7.12
CCc1nc2n(n1)CC(NCC(=O)Nc1cc(C(C)(C)C)no1)CC2 (stereo unspecified) | -13.5
CCc1nc(NC(=O)N(C)Cc2ccoc2)nn1C | 63.6
O=C(CCc1ccccc1F)NS(=O)(=O)c1ccc2c(c1)OCCCO2 | 16
CCC(CCN)n1ccc(C(F)(F)F)n1 (stereo unspecified) | 35.2
C1CCCN(C2CCCN(Cc3noc(C4CC4)n3)C2)CC1 (stereo unspecified) | -79.7
c1csc(CN2CCCN(c3ccc(Cn4ccnc4)cn3)CC2)c1 | 52.6
CCc1nnc(CN(C)Cc2cccc(C(=O)Nc3cnn(C)c3)c2)o1 | 28.7
O=S(=O)(Cc1ccc(F)cc1)NCc1ccco1 | 52.1
CC(=O)Nc1nc(C(=O)N2CCCC2c2noc(C(C)C)n2)cs1 (stereo unspecified) | 40.9
CN1C[C@@H]2C[C@H](C(=O)Nc3cccnc3)[C@H](C1)O2 | 41.6
Cc1cc(NS(=O)(=O)c2ccc(C(=O)O)cc2F)ccc1F | -2.33
CCn1cc(CN2CCCN(C(=O)c3ccc(C)o3)CC2)cn1 | 31.3
c1ccc(-c2nc3c(c(NCCCn4cncn4)n2)CCNCC3)nc1 | 57.3
Cc1nn(C)c(Cl)c1CNCc1cccnc1N1CCCCC1 | -13
Cc1ccc(-c2n[nH]cc2CNCC2CCN(CC(F)(F)F)C2)o1 (stereo unspecified) | 27.5
Cc1cc(-c2cnn(CCNC(=O)C3CCCO3)c2C2CC2)on1 (stereo unspecified) | 40.4
Cn1cnnc1SCC(=O)N1C[C@@H]2CC[C@H]1CN(Cc1cccnc1)C2 | 6.28
CNC(=O)CN1CCOCC2(CCCN(Cc3ccc(F)cc3)C2)C1 (stereo unspecified) | 53.1

Compound | INHIBITION [%]
Cc1cccnc1[C@H](C)NC(=O)c1cccc(CC2CCNCC2)c1 | 15
C[C@@H]1CN(C2(C(=O)N3CCCCCC3)Cc3ccccc3C2)C[C@H](C)O1 | -0.182
CCN(Cc1ccoc1)C(=O)c1cc(C)c(C)c(S(N)(=O)=O)c1 | -5.94
COc1c(CNCCNC(=O)c2cccc(C)c2)c(C)nn1C | 33.8
CC(C)c1cc(C(=O)NCCN2CCOCC2)nc(N2CCCC2)n1 | 51.6
OC(COCc1ccco1)CN1CCc2c(ncn2C2CC2)C1 (stereo unspecified) | -58.7
O=C(c1cccnc1N1CCOCC1)N1CCCC(n2cccn2)C1 (stereo unspecified) | -62.365
C(=C\c1ccc(CN2CCCC2)cn1)/c1ccccc1 | 84.2
Cc1nc(C)n(C2CCCN(C(=O)c3cccc4cn[nH]c34)C2)n1 (stereo unspecified) | 56
Cc1csc(C2CCCN(C(=O)Cn3ccccc3=O)C2)n1 (stereo unspecified) | -17.6
Cc1nccn1CCCNc1ncccc1C#N | 18.4
CS(=O)(=O)CC(=O)NCC1OCCc2cn(CC3CC3)nc21 (stereo unspecified) | 54.7
O=C(Nc1ccc(Cl)cn1)c1nn(C2CCS(=O)(=O)C2)c2c1CCCC2 (stereo unspecified) | 83.9
CCCN1C(=O)CC(N2CCN(c3ccc(F)cc3)CC2)C1=O (stereo unspecified) | -34.7
CN(C)CCN1C(=O)CCC12CCCN(C(=O)CC1CC1)CC2 (stereo unspecified) | 51.9
CC(=O)NCc1noc2c1CN(CCN1CCCC1)CC2 | 39.3
CCn1cc(CN2CCCN(C(=O)c3ccccc3C)CC2)cn1 | -57.4
CC(C)c1ccc(OCCC(=O)N2CCC(C(=O)N(C)C)CC2)cc1 | -37.55
CS(=O)(=O)NCC1OCCc2cn(CC3CC3)nc21 (stereo unspecified) | 44.2
COc1cccc([C@H]2CN(C(=O)c3scc4c3CCCC4)C[C@@H]2N)c1 | 60.1
Fc1cnc(N2CCCn3cnc(COc4cccnc4)c3C2)nc1 | 4.68
c1cnc(-c2nc(CN3CCN(CC4CC4)CC3)cs2)nc1 | 77.85

Compound | INHIBITION [%]
N#Cc1cccc(NC(=O)N2CCC3(CCC(=O)N(C4CC4)C3)CC2)c1 | 19.5
NS(=O)(=O)N1CCc2ccc(NC(=O)Cc3ccc(F)cc3)cc21 | 22.9
CCN(Cc1ccco1)C(C)c1nc(C)no1 (stereo unspecified) | -97.2
O=C(Nc1ccc2c(c1)OCO2)Nc1cnn(C2CCOCC2)c1 | 36.5
CNC(=O)CN1CCC(OCC2CCCO2)CC1 (stereo unspecified) | 32.9
CCCC1CCCN(Cc2csc(-c3cnn(C)c3)n2)CC1 (stereo unspecified) | 55.9
O=C(CCN1CCCC1c1cccc(F)c1)N1CCc2sccc2C1 (stereo unspecified) | 9.54
CC1c2ncc(COc3cccnc3)n2CCN1C(=O)C1=CCCCC1 (stereo unspecified) | -6.23
COc1ccc(CN2C[C@H]3CC[C@@H](C2)N(Cc2snnc2C)C3)cc1 | 73.5
CC1CC(=O)c2cc(C(=O)N3CCc4ccccc43)c(=O)[nH]c2C1 (stereo unspecified) | 21.5
CC(=O)N1CCO[C@@H]2CN(C(=O)c3ccc4ncccc4c3)CC[C@@H]2C1 | 49.1
CC(=O)N1CCc2nnc(C3CCCCN3CC3CC3)n2CC1 (stereo unspecified) | 3.91
Cc1ccc(C(=O)NCCNc2ncccc2C#N)c(=O)[nH]1 | -58.7
Cc1ccc(C(=O)NCC2(O)CCOCC2)cc1F | 48.4
O=C(CN1CCCC1Cn1cncn1)Nc1ccc(Cl)cn1 (stereo unspecified) | 80
CN(C)c1cccc(CNC(=O)Nc2cc(C#N)ccc2Cl)n1 | 15.8
CC(C)CCN1C(=O)C2(NC(=O)c3ccccc3O2)c2ccccc21 (stereo unspecified) | 55.1
CC(=O)N1CCn2c(-c3cccc(F)c3)cnc2C12CCNCC2 | 24.9
